# Data from the supplement of paper PMC9925115.
# Several values for one entry are separate records, joined by “and”; a condition that tells them apart may be missing. Identical values can stand only once. Counter-ions that a name gives are not always drawn.
# System: FLX1 + dox-induced PRKAR1A G325D
# Experiment: difference in log2 fold change of viability vs plate median (dox-induced PRKAR1A G325D minus uninduced); higher = compound less effective when PKA is inhibited
# Settings: concentration: not stated (2 or 5 uM); 5 days
# Procedure: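 For each plate a log2 fold change vs the plate median was derived, and the values without dox were subtracted from those with dox, averaged over three biological replicates.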
row,Compound,difference in log2 fold change of viability
1,O=C(Nc1ccc(OC(F)(F)F)cc1)c1sccc1NCc1ccnc2ccccc12,0.386
2,N#CC[C@H](C1CCCC1)n1cc(-c2ncnc3[nH]ccc23)cn1,0.145
3,Nc1ccc(C(=O)Nc2cccc(-c3nc(N4CCOCC4)c4oc5ncccc5c4n3)c2)cn1,0.262
4,COc1ccc(-c2cc3c(C)nc(N)nc3n([C@H]3CC[C@H](OCCO)CC3)c2=O)cn1,0.605
5,C=CC(=O)Nc1cccc(Nc2nc(Nc3ccc(NC4CN(CCF)C4)cc3OC)ncc2C(F)(F)F)c1,-0.839
6,COc1ccc2c(Oc3ccc(NC(=O)c4c(C)n(CC(C)(C)O)n(-c5ccccc5)c4=O)nc3)ccnc2c1,0.00712
7,COc1cc(N2CCC(N(C)C)CC2)ccc1Nc1ncc(Cl)c(Nc2ccccc2P(C)(C)=O)n1,-1.41
8,CNC(=O)c1cc(Oc2ccc(NC(=O)Nc3ccc(Cl)c(C(F)(F)F)c3)cc2)ccn1 [Sorafenib Tosylate],-0.44
9,Cc1cnc(-c2cnc(NCCNc3ccc(C#N)cn3)nc2-c2ccc(Cl)cc2Cl)[nH]1,-0.0854 and -0.119
10,CCN(CC)CCCCNc1ncc2cc(-c3cc(OC)cc(OC)c3)c(NC(=O)NC(C)(C)C)nc2n1,-0.527
11,CCc1cccc(CC)c1NC(=O)N1Cc2[nH]nc(NC(=O)c3ccc(N4CCN(C)CC4)cc3)c2C1,0.41
12,N[C@@H]1CCCN(c2c(/C=C3\SC(=O)NC3=O)cccc2-c2ccccc2)C1,0.132
13,O=c1sn(-c2cccc3ccccc23)c(=O)n1Cc1ccccc1 [Tideglusib],1.01
14,C[C@@H](Oc1cc(-n2cnc3ccc(CN4CCN(C)CC4)cc32)sc1C(N)=O)c1ccccc1C(F)(F)F,-0.2
15,CN1CC[C@H](c2c(O)cc(O)c3c(=O)cc(-c4ccccc4Cl)oc23)[C@H](O)C1 [Flavopiridol (Alvocidib)],0.251
16,COc1cc(Nc2ncc(F)c(Nc3ccc4c(n3)N(COP(=O)(O)O)C(=O)C(C)(C)O4)n2)cc(OC)c1OC [Fostamatinib (R788)],-0.76
17,N#C/C(=C(/N)Sc1ccc(N)cc1)c1ccccc1C(F)(F)F,0.1
18,C#Cc1cccc(Nc2ncnc3cc(OC)c(OCCCCCCC(=O)NO)cc23)c1,-0.131
19,O=C(NC1CCNCC1)c1n[nH]cc1NC(=O)c1c(Cl)cccc1Cl,0.272
20,Cn1ncc(Cl)c1-c1cc(C(=O)N[C@H](CN)Cc2ccc(F)c(F)c2)oc1Cl,-0.0579

row,Compound,difference in log2 fold change of viability
1,COc1cc2nccc(Oc3ccc(NC(=O)C4(C(=O)Nc5ccc(F)cc5)CC4)cc3)c2cc1OC [Cabozantinib malate (XL184)],-0.77
2,O=c1ccc2ccc(O)c(O)c2o1 [Daphnetin],-0.062
3,O=C(/C=C/c1ccc2ccccc2n1)c1ccncc1,-0.467
4,O=C(Cc1ccc(-c2ccc(OCCN3CCOCC3)cc2)cn1)NCc1ccccc1,0.213
5,CNC(=O)c1cc(Oc2ccc(NC(=O)Nc3ccc(Cl)c(C(F)(F)F)c3)c(F)c2)ccn1 [Regorafenib (BAY 73-4506)],-0.347
6,Cc1cc(C)c(/C=C2\C(=O)Nc3ccccc32)[nH]1 [Semaxanib (SU5416)],0.256
7,Cc1cc([C@@H](C)Nc2ccccc2C(=O)O)c2nc(N3CCOCC3)cc(=O)n2c1,0.0369
8,CC1(C)CNc2cc(NC(=O)c3cccnc3NCc3ccncc3)ccc21 [Motesanib Diphosphate (AMG-706)],0.326
9,CNC(=O)c1ccccc1Nc1nc(Nc2ccc(N3CCOCC3)cc2OC)ncc1Cl,-1.51
10,CNC(=O)c1ccccc1Sc1ccc2c(/C=C/c3ccccn3)n[nH]c2c1 [Axitinib],-0.125
11,O=C(NC[C@H](O)CO)c1ccncc1Nc1ccc(I)cc1F,-1.7
12,"CC[C@H](CO)Nc1nc(NCc2ccccc2)c2ncn(C(C)C)c2n1 [Roscovitine (Seliciclib,CYC202)]",0.0426
13,N=C(N)NC(=N)NCCc1ccccc1 [Phenformin HCl],-0.0569
14,CCn1c(N)c(C(=O)NC)c(=O)c2ccc(C#CC(C)(O)COC)nc21 (stereo not given),0.0292
15,COc1cc2nccc(Oc3ccc(NC(=O)C4(C(=O)Nc5ccc(F)cc5)CC4)cc3)c2cc1OC,0.457
16,COc1cc(Nc2ncc(F)c(Nc3ccc4c(n3)NC(=O)C(C)(C)O4)n2)cc(OC)c1OC [R406 (free base)],-0.334
17,COc1ccccc1-c1cc(Nc2cccc(CS(N)(=O)=O)c2)ncn1,0.055
18,OCCn1cc(-c2cnc3nnn(Cc4ccc5ncccc5c4)c3n2)cn1,-0.172
19,CNC(=O)Nc1ccc(-c2nc(N3CC4CCC(C3)O4)c3cnn(C4CCC5(CC4)OCCO5)c3n2)cc1,1.48
20,O=c1cc(-c2cccc3c2Sc2ccccc2S3)oc(N2CCOCC2)c1,0.329
